From PubChem BioAssay (NCI)
About 79,000 compounds went through this panel and 15% of them were active in at least one assay; those are over-represented in the sample as a whole. Values without a mark were called inactive. The source made the active and inactive calls. Rule as the data show it: active = growth inhibition above about 70%; inactive = the rest.

Assay: NCI Yeast Anticancer Drug Screen. Data for the rad50 strain (AID 155);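 also: 0% = growth of vehicle-only cultures of the same strain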
Settings: S. cerevisiae rad50 strain growth inhibition; at 50.0 µM; stronger effect = higher value
How it was run: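 DNA repair mutant yeast, compound exposure, growth read-out; inhibition is taken relative to vehicle.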

Row | Structure (SMILES) | growth inhibition
1 | CCOC(=O)c1cnc(SC)nc1Nc1cccc(C)c1 | -13.4%
2 | CCC[CH2][Sn]([CH2]CCC)([O]C(=O)c1nccnc1N)[O]C(=O)c1nccnc1N | 92.2% (active)
3 | Cc1ccc(Nc2nnc(Nc3ccc(C)cn3)c3ccccc23)nc1 | -10.7%
4 | O=S(=O)(O)c1cc2c3ccccc3ccc2c2ccccc12 | 1.75%
5 | Cc1ccc2c3nc4ccccc4c-3csc2c1 | 99.2% (active)
6 | N#C/C(=C/c1cccc2ccccc12)C(N)=O | 21.6%
7 | CC(O)C1CC1 (stereo unspecified) | -17%
8 | O=C(C[N+]12CN3CN(CN(C3)C1)C2)c1ccc(-c2ccccc2)cc1 | 65.7%
9 | O=C(CCCl)NNC1=NCCCN1 | 2.5%
10 | CC(C)=NNS(=O)(=O)c1ccc(C)cc1 | -7.7%
11 | CCOC(=O)COC(=O)CCc1ccccc1 | 0.3%
12 | C=C(C)[C@@H]1CC=C(CO)CC1 | 15.7%
13 | O=C(Cn1cc(I)c(C(=O)NCC(O)CO)n1)NCC(O)CO (stereo unspecified) | -2.2%
14 | Cc1cccc(NC(=O)C(Cl)Cl)n1 | -2.3%
15 | O=C(NCCCn1ccnc1[N+](=O)[O-])C(=O)NCCCn1ccnc1[N+](=O)[O-] | 9.3%
16 | O=C(Cl)c1cc(Cl)cc(Cl)c1Br | 12.9%
17 | COC(=O)NC(=O)CCC(=O)O | -0.15%
18 | O=C(O)c1ccccn1 | -37.6%
19 | NC(=O)c1ccc(NCC2=CC(=O)C=CC2=O)cc1 | -9.85%
20 | CN(C)c1nc2[nH]ncc2c(=O)[nH]1 | 11.6%
21 | CCCCN=C1Nc2nc(=NCCCC)nc3c(Br)cc(Br)c(n23)N1 | 37.2%
22 | CC(C(=O)O)C1Nc2ccccc2NC1=O (stereo unspecified) | 13.4%
23 | Cc1cc(C)c2c(ccc3ccccc32)n1 | -43.9%

Assay: NCI Yeast Anticancer Drug Screen. Data for the mec2-1 strain (AID 157)
Settings: S. cerevisiae mec2-1 strain, at 50.0 µM, stronger effect = higher value
How it was run: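 Compounds were applied to mec2-1 yeast cells. Their growth was then compared with that of vehicle-treated cultures to give growth inhibition.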

Row | Structure (SMILES) | growth inhibition
24 | N#C/C(=C\c1ccco1)C(N)=O | -7%
25 | COCCCNC(=O)c1nc2ccccc2c(=O)n1NC(=O)Cc1ccccc1 | -19.8%
26 | COc1ccc(CCN2CCc3c(C)c(C#N)c4nc5ccccc5n4c32)cc1OC | 26%
27 | COc1cc2c(c(O)c1C)C(=O)CC(c1ccccc1)O2 (stereo unspecified) | -46.3%
28 | CC(C)=CC(=O)OC1C2C(C)C(=O)OC2C(O)C(C)C2C=CC(=O)C21C (stereo unspecified) | -3.6%
29 | NC(=O)NNCc1ccccc1 | -0.3%
30 | O=C1CCC(CC2CCCCC2)CC1 | -3.95%
31 | CC(C)Nc1ccc(O)cc1 | -40%
32 | NC(=O)CC(N)C(=O)NC(Cc1ccccc1)C(=O)NC(Cc1ccccc1)NC(=O)C(Cc1c[nH]c2ccccc12)C(=O)O (stereo unspecified) | 8.05%
33 | CCOC(=O)c1nc2ccc(C(F)(F)F)cc2nc1Nc1ccc(Cl)c(Cl)c1 | 4.1%
34 | Cc1ncc(CSc2ccccc2N)c(CO)c1O | -10.1%
35 | CCOC(=O)C(C(=O)OCC)C(C(=O)OCC)C(=O)OCC | 4.45%
36 | OCC=C1CCCCCC1 | 6.8%
37 | CSC(=S)c1ccc(NSc2ccccc2[N+](=O)[O-])cc1 | 23.6%
38 | COc1ccc(CCNC(=O)Cc2cc(OCc3ccccc3)c(OC)cc2[N+](=O)[O-])cc1OC | 8.4%
39 | O=C(O)c1c(Br)c(Br)c(Br)c(Br)c1C(=O)Nc1ccc(Br)cc1 | -1.3%
40 | O=C1OC(C(O)C(O)C(O)CO)C(O)C1O (stereo unspecified) | -29.9%
41 | CCOC(=O)c1cnc(SC)nc1Nc1cccc(C)c1 | -10.4%
42 | CCC[CH2][Sn]([CH2]CCC)([O]C(=O)c1nccnc1N)[O]C(=O)c1nccnc1N | 92.5% (active)
43 | Cc1ccc(Nc2nnc(Nc3ccc(C)cn3)c3ccccc23)nc1 | -12.4%
44 | O=S(=O)(O)c1cc2c3ccccc3ccc2c2ccccc12 | -5.35%
45 | Cc1ccc2c3nc4ccccc4c-3csc2c1 | 99.4% (active)
46 | N#C/C(=C/c1cccc2ccccc12)C(N)=O | 32.9%
47 | CC(O)C1CC1 (stereo unspecified) | -40.8%
48 | O=C(C[N+]12CN3CN(CN(C3)C1)C2)c1ccc(-c2ccccc2)cc1 | 34.2%
49 | O=C(CCCl)NNC1=NCCCN1 | -14.3%
50 | CC(C)=NNS(=O)(=O)c1ccc(C)cc1 | 14.6%
51 | CCOC(=O)COC(=O)CCc1ccccc1 | -39.6%
